HCV inhibitor = HCV inhibition. Huh7.5.1 HCVcc-Cre infection, luciferase reporter, 44 h. Potency, µM (highest dose often 41.8 µM), actives largely listed as inhibitors. hit rate 3.4% among 340,000. AID 651820
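1,000 cells/well; 4 h culture; + compound; + HCVcc-Cre (~0.5 moi); 44 h; luciferase substrate, RT 15 min; read 15 sec.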
HCMV inh = inhibitors of human cytomegalovirus; hit rate 4.5% among 410,000; activity change, negative = inhibition, % at 57.5 µM; AID 1259415; HFF cells, HCMV-luciferase reporter, 72 h; active compounds read low; in the data active = activity change below about -60%; inconclusive = no clear call, values can overlap the other calls; inactive = above about -39%
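HFF cells seeded 16 h at 37C, treated with compounds, infected with luciferase-reporter HCMV at MOI 1 PFU/cell; luciferase read at 72 h post infection, normalized to buffer-only and Salinomycin controls.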
Pf growth 48h = inhibits P. falciparum growth in the first generation, 48 h; AID 504832; Potency, µM (highest dose often 28.7 µM), actives largely listed as inhibitors; P. falciparum luciferase growth in erythrocytes, 48 h; hit rate 5.9% among 310,000
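Growth was read as firefly luciferase luminescence after a 48 h, 37 C, 5% CO2 exposure of compounds to reporter-bearing P. falciparum cultures (0.1% parasitemia, 2% hematocrit final) in Albumax-supplemented RPMI 1640.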
Cycloheximide cs = affects cycloheximide protein synthesis inhibition readout, counter-screen | hit rate 12% among 300,000 | cell reporter, cycloheximide protein synthesis inhibition counterscreen | AID 2314 | max response, %; in the data active = max response mostly above about 13%, no sharp cut-off; inactive = mostly below about 14%; also: read at 38.3 µM for the half of the compounds with a filed dose
Shiga inhibitor = inhibitors of Shiga toxin in Vero cells | Vero cells, Shiga toxin protein synthesis inhibition reporter | inhibition, % at 38.7 µM | hit rate 9.2% among 290,000 | AID 2315; in the data active = inhibition mostly above about 28%, no sharp cut-off; inactive = mostly below about 43%
Pf growth 96h = P. falciparum growth inhibition at 96 hours. P. falciparum luciferase reporter growth, 96 h. Potency, µM (series often up to 28.7 µM), hits mostly inhibitors. hit rate 6.9% among 320,000. AID 504834
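Delayed-death screen, second-generation endpoint: infected erythrocytes, 2% hematocrit, 0.05% parasitemia final; 96 hours at 37 C, 5% CO2; luciferase detection reagent; luminescence decrease equals reduced growth.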
Of the large screens only hits and unclear results are named; the others gave an inactive call. A selection: hits, their analogues and other compounds. The true share with any hit is near 21%. Unless noted, calls follow the shape of the dose curve; as a rule, active = well fitted inhibition curve with a large enough effect; inconclusive = small, poorly fitted or top-dose-only effect, or another doubt; inactive = no such curve, though single readings can be large or run the other way.

CCCOc1ccc(CSc2n[nH]c(C)n2)cc1	Cycloheximide cs 32, Shiga inhibitor 55
O=[N+]([O-])c1ccc(Sc2cccc3cccnc23)cc1	Cycloheximide cs 26, Shiga inhibitor 65 (no result: Pf growth 48h)
O=C(/C=C/c1ccc(Cl)cc1)Nc1ccc(CN2CCOCC2)cc1	HCV inhibitor inconclusive, HCMV inh -89, Pf growth 48h inconclusive, Pf growth 96h inconclusive
Cc1ccccc1OCCSc1nnc(-c2ccc([N+](=O)[O-])cc2)o1	none (no result: HCV inhibitor, Pf growth 48h, Cycloheximide cs, Shiga inhibitor, Pf growth 96h)
CCC1Oc2ccc(C)cc2N(CC(=O)N2CCN(c3ccccc3OC)CC2)C1=O (stereo not drawn)	none (no result: HCV inhibitor, Pf growth 48h, Cycloheximide cs, Shiga inhibitor, Pf growth 96h)
O=C(Nc1ccccc1N1CCCC1)c1cccc(S(=O)(=O)N2CCOCC2)c1	Pf growth 48h inconclusive, Pf growth 96h inconclusive (no result: Cycloheximide cs, Shiga inhibitor)
CC(=O)N1CCC(=NNc2ncc(C(F)(F)F)cc2Cl)CC1	none
Cc1ccc(C(CNS(=O)(=O)c2ccccc2)N2CCN(C)CC2)cc1 (stereo not drawn)	Pf growth 48h inconclusive (no result: Cycloheximide cs, Shiga inhibitor)
O=C(NC1CCCCC1)C1CC(=O)N(c2ccccc2)C1 (stereo not drawn)	Pf growth 96h 3.29µM
Cc1ccc(S(=O)(=O)N(C)C)cc1NC(=O)COC(=O)/C=C/c1ccc2c(c1)OCO2	Cycloheximide cs 17, Pf growth 96h inconclusive
FC(F)(F)c1cccc(-c2nnc(-c3ccccc3)c(N3CCOCC3)n2)c1	HCV inhibitor 10µM, Pf growth 48h inconclusive, Pf growth 96h inconclusive
Nc1nc(COC(=O)C2CC(=O)N(CCc3ccccc3)C2)nc(Nc2ccccc2)n1 (stereo not drawn)	Pf growth 96h inconclusive (no result: Cycloheximide cs, Shiga inhibitor)
Cc1cc(NC(=O)C(C)Sc2nc(-c3ccccc3)cc(=O)[nH]2)no1 (stereo not drawn)	Pf growth 96h inconclusive
CCOC(=O)c1ccc(NC(=O)c2noc3c2CCCC3)cc1	none (no result: HCV inhibitor, Pf growth 48h, Cycloheximide cs, Shiga inhibitor, Pf growth 96h)
O=C(NCc1ccc(Cl)cc1)N1CCN(Cc2ccccc2)CC1	HCV inhibitor inconclusive, HCMV inh -93
CCc1cc(C(=O)NNC(=S)NCc2ccccc2)cs1	none
NNC(=O)c1ccc(-c2cccc([N+](=O)[O-])c2)o1	none
O=C(O)CCn1ccc2cc(S(=O)(=O)N3CCCCC3)ccc21	none (no result: HCV inhibitor, Pf growth 48h, Cycloheximide cs, Shiga inhibitor, Pf growth 96h)
Cc1nn(C)cc1/C=C/C(=O)c1ccccc1	HCV inhibitor inconclusive, Cycloheximide cs 27.9, Shiga inhibitor 65.3 (no result: Pf growth 96h)
O=C(Cc1ccsc1)NCC(=O)Nc1ccc(F)c(F)c1	Pf growth 96h inconclusive
CCS(=O)(=O)N1CCc2cc(C(=O)Nc3ccc(C)c(Cl)c3)ccc21	none (no result: HCV inhibitor, Pf growth 48h, Cycloheximide cs, Shiga inhibitor, Pf growth 96h)
COC(=O)c1ccc2c(=O)[nH]c(CN3c4ccccc4CC3C)nc2c1 (stereo not drawn)	HCV inhibitor inconclusive, Pf growth 48h inconclusive, Pf growth 96h 3.29µM
O=C(Nc1nc2ccc(Cl)cc2s1)[C@@H]1CCCN1C(=O)c1cccs1	HCV inhibitor inconclusive, Cycloheximide cs 82, Shiga inhibitor 81, Pf growth 96h inconclusive
CC(C)(C)NC(=O)C(OC(=O)c1cccs1)c1ccccc1 (stereo not drawn)	Cycloheximide cs 22.2
CCCC(C)NC(=O)CSc1nc2ccc(C)cc2[nH]1 (stereo not drawn)	none
O=C1CCCCN1CC(=O)N1CCCC(Nc2ccc(F)cc2)C1 (stereo not drawn)	none
Cc1ccc(NCCC(=O)c2cccs2)cc1Cl	Cycloheximide cs 29.2, Shiga inhibitor 53.3
COc1ccc(-c2cc(=O)c3ccccc3o2)cc1	HCV inhibitor inconclusive, Cycloheximide cs 19, Shiga inhibitor 52, Pf growth 96h inconclusive
CC(=O)/C(N=Nc1ccc(SC(F)F)cc1)=C(\C)O	HCV inhibitor inconclusive, Cycloheximide cs 44.3, Shiga inhibitor 59.3
O=C(Nc1nc(-c2ccc3ccccc3c2)cs1)c1ccc(N2C(=O)CCC2=O)cc1	HCMV inh -71

Compound activity: PubChem, National Center for Advancing Translational Sciences (NCATS)
